Results on 97 compounds are retold here after PubChem BioAssay AID1672 (Johns Hopkins Ion Channel Center, 2009).

Molecules are shown by their SMILES. The campaign covered roughly 310,000 compounds. About 2,600 (0.84%) were called active. Many of the other results were omitted from the sample, so actives are more common in it than they were. Values without a mark were called inactive.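 How the source made its calls: active means fluorescence ratio B-score at or below minus 3 SD of library scores, with starting-brightness B-score within 2 SD (cut at about -4.2 in these data); inactive means the rest.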

In this experiment the target is Inward rectifier potassium channel 2 (Mus musculus) (UniProt P35561). In words: inhibitors of mouse Kir2.1 inward-rectifier potassium channel (AID 1672).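 Further: channel flux triggered by added potassium and thallium sulfate stimulus; B-score of peak minus minimum fluorescence over baseline after thallium stimulus; more negative B-score means stronger Kir2.1 block with less thallium influx.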 The conditions noted are these: HEK293-Kir2.1, FluxOR thallium flux fluorescence; at 10 µM; hits give low values.
Chain of Inward rectifier potassium channel 2 (Mus musculus) (P35561 whole entry, looked up): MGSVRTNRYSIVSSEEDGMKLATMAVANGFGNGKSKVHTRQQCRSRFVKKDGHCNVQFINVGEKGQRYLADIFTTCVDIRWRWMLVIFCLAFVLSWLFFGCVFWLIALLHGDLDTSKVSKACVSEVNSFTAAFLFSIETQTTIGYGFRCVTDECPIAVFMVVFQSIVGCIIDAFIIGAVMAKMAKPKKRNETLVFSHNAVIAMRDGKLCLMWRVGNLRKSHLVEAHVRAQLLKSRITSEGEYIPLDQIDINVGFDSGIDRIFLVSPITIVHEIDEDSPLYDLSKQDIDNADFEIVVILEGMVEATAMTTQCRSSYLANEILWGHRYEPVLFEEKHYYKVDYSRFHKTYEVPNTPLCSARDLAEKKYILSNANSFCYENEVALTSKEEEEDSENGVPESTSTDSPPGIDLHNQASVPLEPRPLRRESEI
As for `COCC(C)NCc1cc(Br)ccc1OC` (configuration not stated), the B-score was 1.7.
As to `Cc1ccc(-c2cc(C(=O)NC3CCN(Cc4ccccc4)CC3)c3ccccc3n2)cc1`, the B-score was 0.
As for `CCn1c(COc2cccc(OC)c2)nnc1SCC(=O)N1CCOCC1`, the figure is 0.86.
As for `Clc1c(OCCCn2ccnc2)ccc2ccccc12`, the figure is -7.14 (active).
The result for `CCOC(=O)N1CCN(C(=O)c2ccccc2SCC(=O)NCC2CCCCC2)CC1` reads -1.08; that for `CCOC(=O)CN1C(=O)C(=O)c2cc(C)ccc21`, -1.78; that for `S=C(Nc1ccc(Br)cc1Cl)NC1CCN(Cc2ccccc2)CC1`, -0.65.
`O=C(Nc1cn(-c2ccccc2)nc1-c1ccccc1)c1ccccc1`: the B-score was 0.
The result for `Nc1ccc(C(=O)N2CCN(S(=O)(=O)c3ccc(Cl)cc3)CC2)cc1[N+](=O)[O-]` reads 0.63; that for `CC1CCCN(CCOCCOc2ccccc2-c2ccccc2)C1` (configuration not stated), -6.74 (active); that for `C=C(C)Cn1c(C)cc(C)c(S(=O)(=O)c2ccccc2C)c1=O`, -4.55 (active).
Consider `CC(=O)N1CCN(C(=O)c2cc(-c3ccc(C)o3)nc3ccccc23)CC1`, for which the B-score is 0.63.
For `CCCCC(=O)NCc1ccc(F)cc1`, the B-score was 0.15.
Consider `COc1ccc(NC(=O)C(=O)NCC(c2ccco2)N2CCc3ccccc3C2)cc1` (configuration not stated), for which the B-score is 1.13.
`Cc1ccc(-c2cc(=O)[nH]c(NCc3ccccc3)n2)cc1`: the B-score is -1.96.
Take `COc1ccc(CCN=C2SCC(=O)N2C)cc1OC`: the B-score was 0.11.
Regarding `CCCOc1ccc(C(=O)C(CCC(CNCC)C(=O)c2ccc(OCCC)cc2)CNCC)cc1` (configuration not stated), the B-score is -6.16 (active).
The result for `COC(=O)c1c(-c2ccsc2)oc2ccc(-c3cc(OC)c(OC)c(OC)c3)cc12` reads 0.77; that for `O=C(NC(Nc1nc2ccc([N+](=O)[O-])cc2s1)(C(F)(F)F)C(F)(F)F)c1ccccc1`, -10.5 (active); that for `CCCCCOc1ccc(CSC2=NCCN2)cc1[N+](=O)[O-]`, -0.86.
The result for `O=C(Nc1ccc(OC(F)(F)F)cc1)c1ccc2c(c1)no[n+]2[O-]` reads 0.38.
Regarding `C(=C\c1ccccc1)/CSc1nnc(-c2cccnc2)n1Cc1ccco1`, the B-score was -6.26 (active).
For `Cc1ccc(NC(=O)CN(C)Cc2ccc(F)cc2)c([N+](=O)[O-])c1`, the B-score is -0.89.
Take `CCN(CC(=O)Nc1cc(Cl)ccc1C)C(=O)CN1C(=O)NC2(CCCC2)C1=O`: the B-score is -1.31.
The result for `Cc1ccc(NC(=O)c2cnc(SCC(=O)NCC3CCCO3)n(C)c2=O)cc1` (configuration not stated) reads 0.42; that for `COc1cccc(-c2cccc(NC(=O)C3CCN(C4CCC4)CC3)c2)c1`, -0.09.
The result for `COc1ccc(C(=O)OCC(=O)c2ccc(Cl)s2)c(OC)c1OC` reads 1.46; that for `CCCC(C(=O)OCCN(CC)CC)(c1ccccc1)c1ccccc1`, -5.06 (active).
As for `CCOc1ccccc1-c1nc(CN2CCC(C(=O)N3CCOCC3)CC2)c(C)o1`, the figure is 0.57.
As to `COc1ccc(C)cc1NC(=O)CSc1nnc2ccc(-c3ccccn3)nn12`, the B-score was 0.98.
Take `N#Cc1cccc(Nc2c3c(nc4ccccc24)CCCC3)c1`: the B-score was -0.49.
As for `CCCC(O)(c1ccc(OC)cc1)C(CN(C)C)c1ccccc1` (configuration not stated), the B-score was -2.85.
With `CCOc1ccc(S(=O)(=O)NCCC(=O)N2CCCCCCC2)cc1`, the B-score is -0.07.
The result for `O=C(COC(=O)c1cccs1)Nc1ccccc1Cl` reads -0.93; that for `Cc1ccccc1NC(=O)COc1cccc2c1CCNC2=O`, -0.1.
The result for `N=C(N)SCc1cccc2ccccc12` reads -3.09.
As for `COc1cc(NC(=O)c2ccccc2NS(=O)(=O)c2ccc(Cl)s2)cc(OC)c1`, the figure is -4.91 (active).
Take `O=C(CSc1nnc(-c2cnccn2)n1Cc1ccco1)c1ccc(Cl)c(Cl)c1`: the B-score is 0.04.
As for `COc1cc(/C=N/Nc2ccc(C)cc2)cc(Br)c1O`, the B-score is -0.11.
The result for `CCOc1ccc(C(=O)Nc2cc(Cl)ccc2-n2cncn2)cc1OC` reads -2.32.
`C=CCNC(=O)COc1coc(CN2CCN(Cc3ccccc3)CC2)cc1=O`: the B-score was 0.45.
Regarding `COc1cc(-c2nnc(NC(=O)C3=COCCO3)o2)cc(OC)c1OC`, the B-score is 0.99.
For `COc1cc(N)c(Cl)cc1C(=O)OCC(=O)c1ccc2c(c1)NC(=O)CO2`, the B-score was 0.6.
The result for `CC(C)c1ccc(N2CCN(C(=O)c3ccccc3NC(=O)/C=C(\C(=O)O)c3ccccc3)CC2)cc1` reads -8.79 (active).
Regarding `CC(=O)NC(C)c1nc2ccccc2n1Cc1ccccc1F` (configuration not stated), the B-score was -2.56.
As for `COc1ccccc1NS(=O)(=O)c1ccc(C(=O)N2CCN(c3ccccc3O)CC2)cc1`, the figure is -0.57; as for `COc1ccc(C(=O)Nc2ccccc2C(=O)N2CCN(c3ccccc3)CC2)cc1`, 0.29; as for `COc1ccccc1OCC(=O)Nc1ccccc1C(=O)NC1CC1`, -0.05.
Take `COc1cccc(NC(=O)CSc2nccn(-c3ccc4c(c3)OCCO4)c2=O)c1`: the B-score is -0.69.
As for `c1ccc(-c2ccccc2OCCN2CCCCC2)cc1`, the B-score was -1.64.
As for `Cc1cc(C)c(C)c(S(=O)(=O)Nc2ccc(O)cc2)c1C`, the B-score was -9.99 (active).
As for `CCC(c1nnc(SCC(=O)NNC(=O)c2ccccc2)n1Cc1ccccc1)N(C)C` (configuration not stated), the figure is 0.93.
As for `O=C(NCCc1ccco1)C(=O)NCCC1CCCCN1S(=O)(=O)c1ccccc1` (configuration not stated), the figure is -0.4.
As for `CCCc1cc(=O)[nH]c(SCC(=O)c2cc(C)n(CCC)c2C)n1`, the figure is -6.83 (active); as for `Cc1ccc(NC(=O)C2CC(=O)N(c3ccc4c(c3)OCCO4)C2)cc1S(=O)(=O)N1CCCCCC1` (configuration not stated), -0.57.
With `CN(C)S(=O)(=O)c1cccc(C(=O)OCC(=O)N2CCCC2=O)c1`, the B-score was 0.88.
For the compound `COc1cc(/C=N/O)cc(Br)c1OS(=O)(=O)c1ccc(C)cc1`, the B-score is -10.4 (active).
As for `CN(C)C(CNC(=O)c1cccc(S(=O)(=O)Nc2ccc(Br)cc2)c1)c1ccco1` (configuration not stated), the figure is 0.84.
Consider `CC(C)(C)c1cc2cccnc2n1Cc1ccccc1`, for which the B-score is -3.38.
As for `CCOC(=O)c1c(NC(=O)CSc2nnc(C)c(=O)[nH]2)sc2c1CCC2`, the figure is 1.75; as for `CCCOc1ccc(Cn2ccnc2)cc1[N+](=O)[O-]`, -0.79.
The result for `CCCCOC(=O)CNc1nnc(SCC(=O)OCC)[nH]c1=O` reads -5.69 (active); that for `CC1(C)C=Cc2c(ccc3c2OC[C@@H](c2ccc(O)cc2O)C3)O1`, 0.26; that for `CCOc1ccccc1NS(=O)(=O)c1cc2c3c(c1)C(C)C(=O)N3CCC2` (configuration not stated), -0.71.
Regarding `CCC(C(=O)OCCN(CC)CC)c1ccccc1` (configuration not stated), the B-score was 0.4.
Take `CCCCn1c(N)c(N(Cc2ccccc2OC)C(=O)COc2cc(C)ccc2Cl)c(=O)[nH]c1=O`: the B-score is 0.8.
Consider `CN(C)CCOCCOc1ccc(Cl)c2ccccc12`, for which the B-score was -5.07 (active).
Regarding `CC1COc2ccccc2N1C(=O)c1cccnc1Cl` (configuration not stated), the B-score is -0.04.
As for `CC(=O)c1cc(CN2CCC(C(=O)Nc3cccc(-c4cscn4)c3)CC2)cs1`, the figure is -2.25; as for `Brc1cnc2ccccc2c1N1CCCCC1`, 0.77.
The result for `Cc1ccc(S(=O)(=O)NCCC(=O)NC2CCN(Cc3ccccc3)CC2)cc1` reads -1.38.
The result for `CSc1c(SCc2ccccc2)cnn(Cc2ccccc2)c1=O` reads -5.77 (active).
Consider `COc1ccccc1CC(=O)NCCc1c[nH]c2ccccc12`, for which the B-score is -0.19.
As for `COc1ccc(-c2n[nH]c(C)c2-c2ccccc2OC)c(O)c1`, the figure is -2.01; as for `CCOC(=O)c1c(C)[nH]c(C)c1S(=O)(=O)N(C)CC(=O)Nc1ccccc1C`, -0.21; as for `Cc1ccc(OCC(O)CN2CCN(CC(O)COc3ccc(C)cc3Cl)CC2)c(Cl)c1` (configuration not stated), 0.66.
The result for `CCn1c(=O)cc(SCC(=O)NCCC2=CCCCC2)c2ccccc21` reads -8.59 (active).
As for `COc1ccc(NC(=O)c2cc(-c3ccc(C)cc3)on2)cc1`, the figure is 0.92; as for `Cc1ccc(S(=O)(=O)N(Cc2cccc([N+](=O)[O-])c2)C(=O)N2CCN(C)CC2)cc1`, 1.58.
Turning to `Cc1nc(N)[nH]c(=O)c1Oc1cccc(C(F)(F)F)c1`, the B-score was 0.08.
In the case of `Cc1ccc(NC(=O)CSc2nc(=O)n(CCN(C)C)c3c2CCCC3)c(C)c1`, the B-score was -0.41.
As for `Cc1ccc(C)c(OCCC(=O)OCC(=O)NC(=O)NCc2ccccc2)c1`, the figure is -1.35.
The result for `CCC(C)N(C(=O)CSc1ncnc2c1cnn2-c1ccccc1)C1CCS(=O)(=O)C1` (configuration not stated) reads 0.08; that for `Cc1ccc(S(=O)(=O)CCC(=O)Nc2nnc(CC(C)C)s2)cc1`, 0.9; that for `O=C(Cc1ccc(S(=O)(=O)N2CCOCC2)s1)NCCOc1ccccc1F`, -0.88.
As for `c1ccc(C2CNCc3c2ccc2ccccc32)cc1` (configuration not stated), the figure is -11.2 (active); as for `CC(C)(C)N(CC#CCC(O)(c1ccccc1)C1CCCC1)CCO` (configuration not stated), -0.14.
For `COc1cccc2[nH]c(C(=O)NCCc3ccccc3)cc12`, the B-score was 0.06.
As for `CN(N)c1nc(N2CCCC2)nc(N2CCCC2)n1`, the figure is 0.28.
In the case of `CC(C)(C)Oc1ccccc1Nc1nc(NCCO)nc(N2CCCC2)n1`, the B-score is 0.89.
As for `CC1(C)CC[C@]2(C(=O)O)CC[C@]3(C)C(=CCC4[C@@]5(C)CC[C@H](O)C(C)(C)C5[C@H](O)C[C@]43C)[C@@H]2C1` (some centres not stated), the figure is -0.05.
`COc1ccc(S(=O)(=O)NCC(c2ccc(C)cc2)N2CCN(C)CC2)cc1OC` (configuration not stated): the B-score was 1.23.
As for `CN(C)CCOc1ccc(Cl)cc1C(C)(C)C`, the figure is -4.91 (active).
Consider `COc1ccc(CCNC(=S)N2CCN(S(=O)(=O)c3ccc(F)cc3)CC2)cc1`, for which the B-score was 0.06.
On to `CCc1cccc(C)c1NC(=O)COC(=O)CNC(=O)c1cccs1`, for which the B-score was -0.01.
As for `C=CCN(c1ccc(Cl)cc1)S(=O)(=O)c1cccc(C(=O)OCC(=O)N(C)C)c1`, the figure is -4.24 (active); as for `Cn1c(-c2ccco2)nc2cc3ccccc3cc21`, 0.04.
